A selection: hits, their analogues and other compounds. The true share with any hit is near 27%.
CYP2C19 inh – inhibitors of human CYP2C19; CYP2C19 Supersomes, luciferin-H EGE luminescence, 30 min; AID 778; inhibition, % at 5 µM; actives 21% (n = 96,000); P33261;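 active means CYP2C19 inhibition above a set limit at 5 µM in the primary screen, cut at about 50% in these data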
CYP2C9 inhib – inhibitors of human CYP2C9; CYP2C9 Supersomes, luciferin-H conversion, luminescence; actives 20% (n = 96,000); inhibition, % at 5 µM; AID 777; P11712;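 active means blocking of liver enzyme CYP2C9 beyond about 50% at 5 µM, limit read from the data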
Target sequence (P11712 whole entry, looked up): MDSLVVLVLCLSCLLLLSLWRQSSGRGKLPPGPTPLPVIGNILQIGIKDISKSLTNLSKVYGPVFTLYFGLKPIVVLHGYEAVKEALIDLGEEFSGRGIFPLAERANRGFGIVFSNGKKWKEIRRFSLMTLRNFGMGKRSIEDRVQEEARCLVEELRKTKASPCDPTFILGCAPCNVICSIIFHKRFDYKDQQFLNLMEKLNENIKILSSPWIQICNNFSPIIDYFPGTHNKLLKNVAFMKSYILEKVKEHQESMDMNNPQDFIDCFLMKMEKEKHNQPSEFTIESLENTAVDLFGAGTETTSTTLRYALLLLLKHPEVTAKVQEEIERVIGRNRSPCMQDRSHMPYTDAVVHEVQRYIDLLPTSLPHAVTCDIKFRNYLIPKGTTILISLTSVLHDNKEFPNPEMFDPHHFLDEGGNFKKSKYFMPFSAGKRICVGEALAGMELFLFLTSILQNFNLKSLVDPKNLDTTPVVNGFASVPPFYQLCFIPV
CYP2C9 activ – CYP2C9 (human) activation | P11712 | recombinant CYP2C9, luciferin-H conversion, luminescence; active compounds read high; factor 1 = untreated enzyme, 0 = blocked | activation factor at 5 µM | actives 1.4% (n = 96,000) | AID 1024;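 active means activation factor of 2 or more for CYP2C9 at a 5 µM dose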
Cav32 inh – inhibitors of human Cav3.2 T-type calcium channel; O95180; Cav3.2-expressing cells, Fluo-4 calcium fluorescence FDSS; active compounds read low; B-score at 10 µM; actives 4% (n = 100,000); AID 449739;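 active means single-dose well whose peak fluorescence ratio is a statistical outlier from its plate by either plate-standardised score or position-corrected B-score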
CYP2C19 activ – activators of human cytochrome P450 2C19. 96,000 tested, under 10 active. P33261. recombinant CYP2C19, luciferin-H EGE luminescence; active compounds read high; 0 = fully inhibited enzyme, 1 = untreated enzyme. AID 1025. activation factor at 5 µM;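 active means activation factor of at least 2 at 5 µM in the primary screen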
Large screens that a line does not name were inactive.

O=C1CC(N2CCN(Cc3ccc4c(c3)OCO4)CC2)C(=O)N1c1ccccc1 (centres undefined)	none
O=S(=O)(/N=C(\c1ccccc1)N1CCOCC1)c1cccs1	none (no result: Cav32 inh)
CCN1C(=O)N[C@@H](CCc2ccccc2)[C@H](C(=O)OC)[C@H]1C	none (no result: CYP2C19 inh, CYP2C9 inhib, CYP2C9 activ, CYP2C19 activ)
CCOC(=O)C1CCCN(S(=O)(=O)c2ccc(OC)c3ccccc23)C1 (centres undefined)	CYP2C19 inh 98, Cav32 inh -4
CN1CCN(c2ccccc2NC(=O)c2ccc(-c3ccccc3)cc2)CC1	CYP2C19 inh 94.5, CYP2C9 inhib 70.5
COc1ccccc1Cn1c(-c2ccco2)nc2nc3ccccc3nc21	none (no result: CYP2C19 inh, CYP2C9 inhib, CYP2C9 activ, CYP2C19 activ)
Cc1onc(-c2ccccc2)c1C(=O)N1CC(C)OC(C)C1 (centres undefined)	none
Cc1ccc(C(C(=O)NCc2ccco2)N(Cc2ccco2)C(=O)CNC(=O)c2ccco2)cc1 (centres undefined)	CYP2C19 inh 57
COc1ccc(Br)cc1[C@H]1[C@H]2C=CC[C@@H](C)[C@@H]2C(=O)N1Cc1ccccc1	none (no result: CYP2C19 inh, CYP2C9 inhib, CYP2C9 activ, CYP2C19 activ)
COC(=O)Cn1cnc2c(nnn2-c2ccc(C)cc2)c1=O	none
CC(C(=O)NCc1cccs1)N1C(=O)c2ccccc2C1=O (centres undefined)	none
O=C(c1ccccc1)c1ccc2nc[nH]c2c1	CYP2C19 inh 57
COc1cccc(CN2C(=O)C3CCCN3c3ccc(S(=O)(=O)N4CCOCC4)cc32)c1 (centres undefined)	CYP2C9 inhib 62
CCOC(=O)c1ccc(NC(=O)CSc2nccn2C)cc1	CYP2C19 inh 60
O=C(Nc1ncc(Br)s1)C(Cc1ccccc1)n1cccc1 (centres undefined)	CYP2C19 inh 88, CYP2C9 inhib 97, Cav32 inh -4.5
CCCCOc1ccc(S(=O)(=O)Nc2cc(OC)ccc2OC)cc1	CYP2C19 inh 86, CYP2C9 inhib 74
CCCS(=O)(=O)n1nc(-c2ccc(OC)cc2)cc1N	CYP2C19 inh 94, CYP2C9 inhib 87
Cc1ccc(NC2=C(N3CCOCC3)C(=O)c3ccccc3C2=O)cc1	CYP2C9 inhib 57
COc1cccc(OC)c1C(=O)Nc1ccccc1C(=O)N1CCOCC1	none
O=C(NCC1CCCO1)C(c1cccnc1)N(C(=O)Cc1cccs1)c1cccnc1 (centres undefined)	none
Cc1ccc(/C(O)=C2\C(=O)C(=O)N(c3cc(C)on3)C2c2cccc(Cl)c2)cc1 (centres undefined)	Cav32 inh -3.1
CC(C)c1cc(=O)oc2c3c4c(cc12)CCCN4CCC3	CYP2C19 inh 86.9, Cav32 inh -3.95
CCc1ccc2[nH]c(=O)c(CN(Cc3ccco3)S(=O)(=O)c3ccc4c(c3)OCCO4)cc2c1	none
Cc1cc(C)c2nc(N3CCC(C(=O)N4CCN(C(=O)c5ccco5)CC4)CC3)sc2c1	CYP2C19 inh 52, CYP2C9 inhib 52
O=C(CN1CCN(Cc2ccccc2)C1=O)NCc1ccc(Cl)cc1	none
O=C(NN1CCOCC1)c1cc(-c2cccc(Cl)c2)nc2ccccc12	none
Cc1cc(C)cc(OCC(=O)N2CCCCCC2)c1	CYP2C19 inh 54
C=CCn1c(SCCCCCC)nc(O)cc1=O	none
O=C(c1cccnc1)N1CCN(c2c(Cl)cccc2[N+](=O)[O-])CC1	CYP2C19 inh 82.0
COc1ccc(Br)cc1C(=O)Nc1ccc(N2CCN(S(C)(=O)=O)CC2)cc1	CYP2C9 activ 2
COc1ccccc1CC1(C)NC(=O)N(CC(=O)N2CC(C)OC(C)C2)C1=O (centres undefined)	CYP2C19 inh 57
COc1ccc(OC)c(NC(=O)CSc2nc(C)cs2)c1	CYP2C19 inh 84.1, CYP2C9 inhib 53.8
CCOC(=O)c1ccc(NC(=O)CSc2nnc(CNc3ccc(OC)cc3)n2C)cc1	none (no result: Cav32 inh)
Cc1ccc(NC(=O)CSc2nnc(-c3cnccn3)n2-c2ccccc2)cc1	none
CN(C)S(=O)(=O)Nc1ccccc1C(N)=O	none
CCCOc1ccc(C(=O)CCC(=O)OCC(=O)N2CC(=O)Nc3ccccc32)cc1	none
COc1ccc2cc(CCNC(=O)c3cccs3)c(=O)[nH]c2c1	none (no result: CYP2C19 inh, CYP2C9 inhib, CYP2C9 activ, CYP2C19 activ)
CCCCCCC1CCC(C(=O)NC(CCSC)C(=O)NC(C(=O)OC)C(C)C)CC1 (centres undefined)	CYP2C19 inh 85.5, Cav32 inh -6.78
Cc1cc(NC(=O)CSc2nnc3c4c(C)c(C)sc4ncn23)no1	CYP2C9 inhib 56
COC(=O)C(C)Sc1nnc2n(-c3cccc(C)c3)c(=O)c3c4c(sc3n12)CCCC4 (centres undefined)	none
CCC(C)(C(=O)NC1CCCC1)N(C(=O)c1ccccn1)c1ccc(C)cc1 (centres undefined)	none
O=C(NCCCn1ccnc1)Nc1ccc(Cl)c(Cl)c1	CYP2C19 inh 76.1, CYP2C9 inhib 100.1
CCS(=O)(=O)N1CCN(C(=O)c2ccco2)CC1	none
Cc1ccc(N2Cc3ccccc3OC(C)C2=O)cc1 (centres undefined)	CYP2C19 inh 100, CYP2C9 inhib 85
CC(C)C(NS(=O)(=O)c1ccc(Br)s1)C(=O)O (centres undefined)	none (no result: Cav32 inh)
O=c1[nH]c(N2CCOCC2)nc2c1CCCC2	none
COc1ccc(C(=O)NCCc2nnc(SCC(=O)Nc3ccccc3)n2C)cc1	none
O=C(c1ccc(Cn2cc(Br)cn2)o1)n1cccn1	CYP2C19 inh 55
COc1ccc(NC(=S)NC(NC(=O)c2ccc(Cl)cc2Cl)C(Cl)(Cl)Cl)c([N+](=O)[O-])c1 (centres undefined)	CYP2C19 inh 96, CYP2C9 inhib 98, Cav32 inh -5.1
CC1=C(C(=O)OCc2ccccc2)C(c2ccoc2)C(C#N)=C(N)O1 (centres undefined)	CYP2C19 inh 77
COc1ccccc1N(CC(=O)Nc1cccnc1)S(C)(=O)=O	CYP2C19 inh 68
Cc1nc2ccccc2c2c1C(=O)N(Cc1cccnc1)C2=O	CYP2C19 inh 97
CCCOC(=O)NC(CC)COC(=O)Nc1cccc(C)c1C (centres undefined)	CYP2C19 inh 72
CC1=CC(C)(C(Cl)Cl)C(C)=CC1=O (centres undefined)	none (no result: CYP2C19 inh, CYP2C9 inhib, CYP2C9 activ, CYP2C19 activ)
CC(C)Sc1nnc(Cn2c(=O)sc3ccccc32)n1-c1ccccc1	none (no result: CYP2C19 inh, CYP2C9 inhib, CYP2C9 activ, CYP2C19 activ)
COCCNC(=O)c1c(CSc2ccc(F)cc2)noc1C(=O)NCc1ccccc1	none
O=C(O)CCC(=O)N1CCC[C@H]1C(=O)O	none (no result: CYP2C19 inh, CYP2C9 inhib, CYP2C9 activ, CYP2C19 activ)
CCOc1ccc(S(=O)(=O)NCCC2=CCCCC2)c2ccccc12	CYP2C19 inh 88.0
Cn1c(C2=C(O)CN(c3ccc4c(c3)OCCO4)C2=N)nc2ccccc21	none
O=C(Nc1ccc(Cl)cc1C(=O)NCc1cccnc1)c1ccco1	CYP2C9 inhib 58
COC(=O)c1cc(OC)c(OC)cc1NC(=O)c1ccoc1C	none
Cc1cc(SCC(=O)NC(=O)NCc2ccco2)nc2ccccc12	none
CCOC(=O)C1=C(c2ccccc2)OC(N)=C(C#N)C1c1cccs1 (centres undefined)	none
Cc1ccc(CSc2nnc(-c3cccnc3)o2)cc1	CYP2C19 inh 70, CYP2C9 inhib 58
CCOC(=O)c1cnc(SC)nc1N	none
COc1ccc(N2CCN(C(=S)Nc3cc(C)ccc3C)CC2)cc1	none

Bioassay records from PubChem BioAssay.
